Values joined by “and” are separate entries in the source; they are usually repeats but may differ in a detail not shown here. Equal entries are not always repeated. The campaign covered roughly 330,000 compounds. About 1,900 (0.58%) were called active. The sample holds actives, similar compounds and a random draw of the others, so the mix is not that of the screen.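 The calls were made as follows: active = inhibition of aptamer binding above 40%, roughly 3 SD of noise, on plates passing a quality check; inactive = the rest.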 The source holds several records for some structures; these can differ, active in one and inactive in another.

The assay deals with Beta-adrenergic receptor kinase 1 (Homo sapiens) (UniProt P25098). Briefly: compounds blocking aptamer binding on GRK2 – biochemical, human GRK2, bead flow cytometry, HTS, primary screen (AID 488847).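 Also: median bead fluorescence of bound FAM aptamer so fluorescent compounds give negative values.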 The settings on record: FAM-aptamer displacement from GRK2, at 10 µM, stronger effect = higher value. Background: A flow cytometer gives signals particle by particle.
Chain of Beta-adrenergic receptor kinase 1 (Homo sapiens) (P25098 whole entry, looked up): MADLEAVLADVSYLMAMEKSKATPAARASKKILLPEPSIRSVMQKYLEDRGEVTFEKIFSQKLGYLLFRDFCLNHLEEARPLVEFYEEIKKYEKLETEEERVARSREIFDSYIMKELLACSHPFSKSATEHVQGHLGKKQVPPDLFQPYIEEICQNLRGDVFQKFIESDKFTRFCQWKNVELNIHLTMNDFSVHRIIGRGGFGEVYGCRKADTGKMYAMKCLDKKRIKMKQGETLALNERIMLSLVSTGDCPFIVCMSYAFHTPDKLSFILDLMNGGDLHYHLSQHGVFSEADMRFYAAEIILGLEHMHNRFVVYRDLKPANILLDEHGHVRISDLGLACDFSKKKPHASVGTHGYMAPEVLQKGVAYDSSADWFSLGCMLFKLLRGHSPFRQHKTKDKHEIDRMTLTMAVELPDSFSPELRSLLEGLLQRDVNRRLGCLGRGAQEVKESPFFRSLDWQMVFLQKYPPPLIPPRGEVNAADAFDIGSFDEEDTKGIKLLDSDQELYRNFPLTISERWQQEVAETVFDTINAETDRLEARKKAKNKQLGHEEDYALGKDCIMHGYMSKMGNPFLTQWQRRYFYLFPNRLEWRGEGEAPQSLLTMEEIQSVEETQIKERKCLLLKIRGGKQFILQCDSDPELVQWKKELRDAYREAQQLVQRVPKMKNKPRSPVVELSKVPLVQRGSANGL
As to `CC1CCCCC1NC(=O)CN1CCC(O)(c2ccc3c(c2)OCO3)CC1` (stereo unspecified), the inhibition of aptamer binding is 1% (inactive).
Under `O=[N+]([O-])c1cc(Cl)cc(/C=N/NC(=S)Nc2cc(S(=O)(=O)N3CCOCC3)ccc2Cl)c1O` stands 98% (active); under `Cn1c(N2CCOCC2)c(C=O)c2ccccc21`, 0% (inactive); under `O=C(c1noc2c1CCCC2)N1CCc2ccccc2C1`, 0% (inactive).
Regarding `O=C(COC(=O)c1ccccc1)Nc1cccc(S(=O)(=O)N2CCOCC2)c1`, the inhibition of aptamer binding was 1% (inactive).
Under `Cc1ccccc1CSc1nnc(-c2ccccc2)c(=O)[nH]1` stands 3% (inactive); under `O=[N+]([O-])c1ccccc1S(=O)(=O)Nc1cccc2cccnc12`, 46% (active); under `COCCn1c(SCC(=O)c2[nH]c(C)c(C(C)=O)c2C)nc2ccccc2c1=O`, 0% (inactive).
As for `Cc1ccccc1-n1cc(CNC(=O)CC2C(=O)NCCN2C/C=C/c2ccccc2)cn1` (stereo unspecified), the inhibition of aptamer binding was 0% (inactive).
Take `O=C(NNC(=S)NC1CC2CCC1C2)c1ccc(Cl)cc1` (stereo unspecified): the inhibition of aptamer binding is 2% (inactive).
In the case of `O=C(CSc1nc2ccccc2c(=O)n1Cc1ccc(F)cc1)NCC1CCCO1` (stereo unspecified), the inhibition of aptamer binding was 0% (inactive).
With `Cc1ccc(-c2nn(-c3ccccc3)cc2/C=C2\SC(=S)N(CCCCCC(=O)O)C2=O)o1` the figure was 48% (active); with `O=S(=O)(c1ccc(OCC(O)CN2CCN(c3ccccc3Cl)CC2)cc1)N1CCOCC1` (stereo unspecified), 0% (inactive); with `O=C(c1ccccc1)c1ccc(C(=O)N2CCN(c3ccccc3)CC2)cc1`, 1% (inactive).
Under `Cc1c(NC(=O)C(C)Oc2cccc(Cl)c2)c(=O)n(-c2ccccc2)n1C` (stereo unspecified) stands 0% (inactive); under `CCOc1cc2[nH]c(=S)n(Cc3ccc(C(=O)N4CCN(C)CC4)cc3)c(=O)c2cc1OCC`, 0% (inactive).
With `C=C(C)C(=O)Nc1cccc(C2=NOC3(C2)C[C@H](C(N)=O)N(C(=O)C(c2ccccc2)c2ccccc2)C3)c1` (stereo partly specified) the figure was 91% (active); with `Fc1ccc(CNc2nc3ccccc3n3nnnc23)cc1`, 2% (inactive); with `COc1ccccc1CNC(=O)c1ccc(CS(=O)(=O)c2ccccc2)o1`, 0% (inactive).
Consider `O=c1[nH]c(SCc2ccccc2)nnc1-c1ccccc1`, for which the inhibition of aptamer binding is 80% (active).
Regarding `CCNc1nc(NC(C)C)nc(OCCOC(=O)c2ccccc2)n1`, the inhibition of aptamer binding was 0% (inactive).
Under `Cc1cccc(OCC(O)CN2CCN(S(=O)(=O)c3ccc(C)cc3C)CC2)c1` (stereo unspecified) stands 1% (inactive); under `CC(=O)N1CCN(CC(=O)Nc2ccc(C)c(F)c2)CC1`, 1% (inactive).
Under `Cc1cccc(Nc2ccccc2C(=O)NCc2ccco2)c1C` stands 0% (inactive).
With `COC(=O)N/N=C/c1ccc(/C=N/NC(=O)OC)cc1` the figure was 87% (active).
For the molecule `O=C(N[C@H]1C/C=C\C(c2ccc(F)cc2)N(Cc2ccccc2)C(=O)C1)OCC1c2ccccc2-c2ccccc21` (stereo partly specified), the inhibition of aptamer binding was 0% (inactive).
Under `CCOC(=O)c1sc2nc(CSc3ccccc3)[nH]c(=O)c2c1C` stands 75% (active); under `CCNS(=O)(=O)c1ccc(CCC(=O)N2CCN(c3cc(Cl)ccc3C)CC2)cc1`, 0% (inactive); under `CCN1C(=O)[C@H]2[C@@H](c3ccc(SC4CCCCC4)c(OC)c3)N[C@@](Cc3ccccc3)(C(=O)OC)[C@H]2C1=O`, 0% (inactive).
Under `Cc1ccc(Sc2cc(C(=O)c3ccccc3C(=O)O)ccc2[N+](=O)[O-])cc1` stands 0% (inactive); under `OC(COc1ccc(Br)cc1)CN1CCCC1` (stereo unspecified), 0% (inactive); under `CCc1nn(CCCN2CCN(c3cccc(Cl)c3)CC2)c(=O)n1CCOc1ccccc1`, 43% (active) and 0% (inactive).
With `COc1cccc(C2SCC(=O)N2c2cccc(C)c2)c1OC` (stereo unspecified) the figure was 2% (inactive); with `CC1=CC(C)(C)NC(=S)N1NC(=O)c1ccccc1Cl`, 1% (inactive).
Turning to `CN1CCN(c2nc3c(c(=O)[nH]c(=O)n3C)n2Cc2cccc3ccccc23)CC1`, the inhibition of aptamer binding is 0% (inactive).
With `CC(C)(C)NC(=O)/C(=C/c1cccnc1)NC(=O)c1ccco1` the figure was 4% (inactive).
With `CCN1C(=O)[C@H]2[C@@H](c3ccc(-c4ccc(F)cc4)cc3)N[C@@](Cc3ccccc3)(C(=O)OC)[C@H]2C1=O` the figure was 0% (inactive).
With `Cn1c(=O)[nH]c(=O)c2c1nc(N1CCN(C(c3ccccc3)c3ccccc3)CC1)n2CCO` the figure was 43% (active); with `CCCC/S(C)=N/S(=O)(=O)c1ccc(C)cc1` (stereo unspecified), 1% (inactive).
As to `COC(=O)N/N=C/c1ccc(-c2ccc(Cl)c(Cl)c2)o1`, the inhibition of aptamer binding was 0% (inactive).
For `CCCCN(C(=O)c1ccc(C)o1)c1c(N)n(CCCC)c(=O)[nH]c1=O`, the inhibition of aptamer binding was 0% (inactive).
With `COc1cc(/C=N/NC(=O)c2ccc(N3CCCC3=O)cc2)ccc1O` the figure was 49% (active); with `O=C(CNC(=O)COc1ccccc1)NCCc1ccccn1`, 0% (inactive).
Take `Cc1cccc(N(C(=O)c2sc(C)nc2C)C(C(=O)NCC2CCCO2)c2ccccc2)c1` (stereo unspecified): the inhibition of aptamer binding is 1% (inactive).
In the case of `Cc1ccc(OCCNC(=O)CCNS(=O)(=O)c2ccc(Br)cc2)cc1`, the inhibition of aptamer binding is 1% (inactive).
With `CC(CC(=O)Nc1ccccc1)n1ccnc1` (stereo unspecified) the figure was 1% (inactive); with `Cc1ccccc1NC(=O)c1cnn(-c2ccccc2)c1NC(=O)c1ccco1`, 3% (inactive); with `CC(Oc1ccc(F)cc1)C(=O)N1CCN(c2ncccn2)CC1` (stereo unspecified), 6% (inactive).
With `CO/N=C(/CS(=O)(=O)c1ccc(Br)cc1)c1ccc(OC)cc1` the figure was 2% (inactive).
Under `COc1ccc(CNC(=O)COc2ccccc2C(=O)c2cnn(-c3ccccc3)c2)cc1OC` stands 1% (inactive).
As for `Cc1cc2c(cc1S(=O)(=O)CCC(=O)NCc1ccccc1)OCC(=O)N2`, the inhibition of aptamer binding was 2% (inactive).
With `O=C(C1CCCN(S(=O)(=O)c2ccc([N+](=O)[O-])cc2)C1)N1CCCCC1` (stereo unspecified) the figure was 53% (active).
With `CO/N=C(\C(=O)N[C@@H]1C(=O)N2C(C(=O)O)=C(COC(C)=O)CS[C@H]12)c1csc(N)n1` (stereo in doubt) the figure was 0% (inactive) and 38% (inactive) and 1% (inactive); with `CCN1C(=O)/C(=C\N2CCN(c3cccc(Cl)c3)CC2)SC1=S`, 3% (inactive); with `COc1ccc(CCNC(=O)c2ccc(CS(=O)(=O)c3ccc(Br)cc3)o2)cc1OC`, 1% (inactive).
Under `Cc1cc(C)c2nc(N3CCC(C(=O)NCCN4CCOCC4)CC3)sc2c1` stands 1% (inactive); under `CC(Sc1nncn1C)C(=O)Nc1cc(C(F)(F)F)ccc1N1CCOCC1` (stereo unspecified), 0% (inactive); under `S=c1nc2ccccc2c2nc(-c3cccnc3)[nH]n12`, 0% (inactive).
Turning to `Cc1csc(=O)n1CC(=O)OCC(=O)N(CC(C)C)c1c(N)n(Cc2ccccc2)c(=O)[nH]c1=O`, the inhibition of aptamer binding was 98% (active).
With `COc1ccc(CN2CCN(Cc3cn(C)nc3-c3ccccc3)CC2CCO)c(C)c1C` (stereo unspecified) the figure was 0% (inactive); with `CCN1/C(=C/c2ccc3ccc(C)cc3[n+]2CC)Sc2ccccc21`, 94% (active).
